# From paper PMC4336329 (PLoS ONE, 2015)
# The whole screen tested about 310,000 compounds, of which about 14,000 (4.5%) showed an effect of 50% or more. Effects have a minus sign here. The sample holds strong results, similar compounds and a random draw of the others, so the mix is not that of the screen.
# Target: human ether-à-go-go-related gene (hERG) potassium channel (human, UniProt Q12809)
# Test: primary screen, population patch clamp on CHO cells stably expressing hERG; higher = less effect of the substance
# 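Also: peak tail current of the secondary pulse compared with the same well before compound.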
# human ether-à-go-go-related gene (hERG) potassium channel, sequence (Q12809 whole entry, looked up): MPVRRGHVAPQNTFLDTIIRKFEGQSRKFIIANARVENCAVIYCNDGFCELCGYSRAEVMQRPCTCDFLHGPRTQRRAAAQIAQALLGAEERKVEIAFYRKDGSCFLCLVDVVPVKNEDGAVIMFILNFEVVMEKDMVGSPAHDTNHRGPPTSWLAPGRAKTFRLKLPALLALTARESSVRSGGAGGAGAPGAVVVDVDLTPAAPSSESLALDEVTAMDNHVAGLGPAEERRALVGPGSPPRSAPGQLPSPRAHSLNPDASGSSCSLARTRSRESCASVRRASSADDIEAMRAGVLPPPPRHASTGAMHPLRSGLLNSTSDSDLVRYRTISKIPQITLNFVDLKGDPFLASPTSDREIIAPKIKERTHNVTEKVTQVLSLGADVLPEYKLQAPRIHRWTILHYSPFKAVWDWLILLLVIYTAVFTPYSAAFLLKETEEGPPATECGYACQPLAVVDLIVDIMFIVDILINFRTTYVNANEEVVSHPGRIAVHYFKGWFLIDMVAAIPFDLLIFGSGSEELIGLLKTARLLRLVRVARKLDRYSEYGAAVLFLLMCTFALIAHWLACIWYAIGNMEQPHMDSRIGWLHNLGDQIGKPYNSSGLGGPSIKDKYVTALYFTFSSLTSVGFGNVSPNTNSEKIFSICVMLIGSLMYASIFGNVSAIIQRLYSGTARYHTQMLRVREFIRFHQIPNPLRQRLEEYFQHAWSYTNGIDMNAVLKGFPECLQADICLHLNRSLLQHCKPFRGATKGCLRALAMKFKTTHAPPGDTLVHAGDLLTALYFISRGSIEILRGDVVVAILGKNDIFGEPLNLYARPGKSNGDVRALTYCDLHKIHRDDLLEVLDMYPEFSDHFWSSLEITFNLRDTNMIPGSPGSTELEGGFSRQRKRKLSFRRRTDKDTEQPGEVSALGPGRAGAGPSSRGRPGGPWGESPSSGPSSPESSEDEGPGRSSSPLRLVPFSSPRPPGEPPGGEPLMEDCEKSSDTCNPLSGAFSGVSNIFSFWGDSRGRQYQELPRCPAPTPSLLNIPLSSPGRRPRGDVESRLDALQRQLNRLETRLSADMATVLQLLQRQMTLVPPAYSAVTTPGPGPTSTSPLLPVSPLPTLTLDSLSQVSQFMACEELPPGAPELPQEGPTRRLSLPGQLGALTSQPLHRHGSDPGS
row,SMILES,"hERG current change (%, negative = inhibition) at 10uM [%]"
1,CCCCCn1c(CN2CCN(C(=O)OCC)CC2)nc2c1c(=O)[nH]c(=O)n2C,-69.8
2,Cl.OCCNCc1cccc(OCc2ccccc2Cl)c1,-17.6
3,CCOC(=O)c1cc(C(=O)n2cc(Cl)cn2)nn1C,10.6
4,O=C(CC1SC(=O)N(Cc2ccc(Cl)cc2)C1=O)Nc1nccs1 (stereo not shown),-4.51
5,O=C(c1ccc([N+](=O)[O-])cc1[N+](=O)[O-])N1CCCC1,5.62
6,Cc1ccc(CNC(=O)c2csc3c2CCCCC3)cc1,2.19
7,O=C(c1ccco1)N1CCN(Cc2cc(=O)c(OCc3ccccc3F)co2)CC1,-30.4
8,OC(COCc1cccs1)CN1CCN(c2ccccn2)CC1 (stereo not shown),-52.5
9,CCOCCn1cnc2sc(C(=O)NCC(=O)OCC)c(C)c2c1=O,-3.75
10,Nc1ccc(-c2nnc(-c3ccc(-c4ccccc4)cc3)o2)cc1,4.31
11,O=c1oc2ccccc2c2c1ncn2-c1ccccc1,-11.8
12,Cc1ccc(C)c(NC(=O)[C@@H]2CCCN2S(=O)(=O)c2ccccc2F)c1,10.9
13,CN(Cc1ccccc1)Cc1nc2c(c(=O)n(C)c(=O)n2C)n1Cc1ccc(F)cc1,-55.6
14,CCOc1ccc(/C=C2/SC(=S)N(n3c(C)ccc3C)C2=O)cc1,8.78
15,Cc1ccc(C)c(N2CCN(C(=O)CCS(=O)(=O)c3cccc4nonc34)CC2)c1,-25.4
16,CS(=O)(=O)NCc1nnc2n1-c1ccc(Cl)cc1C(c1ccccc1)=NC2,6.2
17,COc1ccc(-c2csc(NCCc3nc4cc(Cl)c(N5CCCCC5)cc4n3CCOCCO)n2)cc1,-10.4
18,COc1cccc(NC(=O)CN(C)C(=O)Cc2c(C)nc3ccccc3c2C)c1,-62.8
19,CC(C)n1c(NCc2cccs2)nc2ccccc21,-12.6
20,COc1ccccc1N1CCN(Cc2nc(N)nc(Nc3ccccc3)n2)CC1,-69.6
21,O=C1N(Cc2cccc(Cl)c2)C[C@@H]2C[C@@H](c3cccn3-c3nccs3)N3CCC[C@@]123,-68
22,COc1ccc(NC(=O)CCc2nnc3ccc(N4CCN(c5cccc(OC)c5)CC4)nn23)cc1,-22.8

row,SMILES,"hERG current change (%, negative = inhibition) at 10uM [%]"
1,CC1(c2ccccc2)NC(=O)N(CC(=O)Nc2nc(-c3ccccn3)cs2)C1=O (stereo not shown),0.219
2,CC(=O)c1cccc(CN2CCCC(CCC(=O)NCc3ccc(F)c(F)c3)C2)c1 (stereo not shown),-74.7
3,CCC(=O)N1C(Cc2ccccc2)COC1(C)C (stereo not shown),-73.4
4,CN1CCc2ccc(NC(=O)c3ccc(C(F)(F)F)cc3)cc2C1,-53.8
5,Cc1ccc(S(=O)(=O)N2CCN(C(=O)c3ccccn3)CC2)c(C)c1,20.1
6,COc1ccc(-c2nnc(SCC(=O)N(Cc3ccccc3)C(C)(C)C)o2)cc1OC,-22.9
7,Nc1nc(Cl)cc(Sc2ccc(F)cc2)n1,7.51
8,CCOC(=O)C1=C(C)NC(=O)NC1c1ccc(N(CC)CC)cc1 (stereo not shown),-6.39
9,CCCCn1c(NCc2ccc3c(c2)OCO3)nc2ccccc21,-61
10,O=C(N/N=C/c1coc2ccccc2c1=O)c1ccccc1Br,-0.324
11,Nc1ccc(O)cc1C(=O)OCC(=O)c1ccc(C2CCCCC2)cc1,8.51
12,COCCN1Cc2cccc(C(=O)Nc3ccc4c(c3)OCCO4)c2C1=O,-5.24
13,Cc1cc(C)nc(N2CCCC(C(=O)Nc3ccc4nc(C)c(C)nc4c3)C2)n1 (stereo not shown),9.96
14,COc1ccc(NCc2ccc3c(c2)OCO3)cc1Cl,-4.31
15,COc1ccc(C(=O)Nc2ccnn2C2CCN(C(C)CSC)CC2)cc1 (stereo not shown),1.28
16,COc1ccc(-c2nc3ccc(N4CCN(C)CC4)cc3c(=O)[nH]2)cc1,8.45
17,CCOc1c2ccc(C(=O)NCc3ccco3)cc2nn1CCOC,-0.63
18,CCN(CC)CC(O)Cn1c(C)c(-c2ccccc2)c2cc([N+](=O)[O-])ccc21.Cl (stereo not shown),-65.3
19,Cc1cc(N2CCN(C)CC2)nc2ccc(NC(=S)NC3CC3)cc12,3.2
20,O=C(Nc1ccc(Cl)cc1)N1CCCN(Cc2ccc(F)cc2)C1,-75.4
21,NC(=S)N=Nc1c(O)n(CCCl)c2ccc(Cl)cc12,9.1
22,N=c1c2c(ncn1CCCO)Oc1cc(O)ccc1C2c1ccccc1 (stereo not shown),-33.7

row,SMILES,"hERG current change (%, negative = inhibition) at 10uM [%]"
1,CCOC(=O)CNS(=O)(=O)CCN1C(=O)c2ccccc2C1=O,1.65
2,COc1ccc(S(=O)(=O)N2CCC(C)CC2)cc1N(C)S(=O)(=O)c1ccccc1,-2.12
3,CCOC(=O)C1CCN(C2CCN(Cc3nc(-c4ccccc4)no3)CC2)CC1,-71.5
4,O=C(c1cccc(Cl)c1)N1CCN(c2ccc(N3CCOCC3)nn2)CC1,-34.8
5,COc1ccc(CNC(=O)Cc2cccs2)cc1,15
6,CCCCCC(=O)Nc1cccc(C2=NOC3(C2)C[C@@H](C(N)=O)N(C(=O)c2ccc(Cl)cc2)C3)c1 (stereo partly shown),-29.6
7,COc1cccc(CN2CCN(C(=O)c3ccc(-c4ccccc4)cc3)CC2)c1,-38.3
8,O=c1[nH]cc(NCCNc2ncc(C(F)(F)F)cc2Cl)c(=O)[nH]1,3.6
9,O=C(NC1CCc2ccccc21)c1cc(COc2ccc(F)cc2F)on1 (stereo not shown),16.5
10,CCCOc1cccc(C2C(C(=O)c3ccc(C)o3)=C(O)C(=O)N2CCN2CCOCC2)c1 (stereo not shown),10.5
11,Cc1cccc(C(=O)N2CCC(=O)N(C(COCc3ccc(Cl)cc3)Cc3ccccc3)CC2)c1 (stereo not shown),-25.7
12,CCCNCC(O)Cn1c2ccccc2n2c(=O)cc(C)c(C#N)c12 (stereo not shown),-29.7
13,CCN(CC)CCNC(=O)c1cn(C)c2ccc(S(=O)(=O)N(C)C3CCCCC3)cc2c1=O,-42.8
14,O=C(/C=C/c1cccc([N+](=O)[O-])c1)N1CCN(c2ccccn2)CC1,-41.2
15,COc1cccc(CNC(=O)Nc2cccs2)c1,11
16,Cc1cccc(Nc2nc3c(s2)CCCC3)c1,-8.11
17,COc1ccc(-c2cc(C(=O)NCC3CCCO3)c3ccccc3n2)cc1 (stereo not shown),-10.7
18,CCOc1ccc(-n2c(C)cc(/C=C3/C(=N)N4C(=NC3=O)SN=C4S(C)(=O)=O)c2C)cc1,-53.4
19,CCc1ccc(/C=N/NC(=O)c2nnn(-c3nonc3N)c2CN2CCOCC2)cc1,-11.6
20,CC(C(=O)N1CCc2ccccc21)N1CCc2ccccc2C1 (stereo not shown),-18.9
21,CCc1nn(CC(=O)NCCC2=CCCCC2)c(=O)c2cc3cc(F)ccc3n12,15.7
22,COc1ccc2c(c1)OC(O)(C(F)(F)F)CC2=O (stereo not shown),-5.68

row,SMILES,"hERG current change (%, negative = inhibition) at 10uM [%]"
1,CCc1nc(SCc2ccccn2)c2c(=O)n(C)c(=O)n(C)c2n1,0.896
2,COc1cccc(CNc2ccccc2O)c1OCc1ccccc1F,-1.17
3,O=C(/C=C/c1cccs1)NCc1ccccc1,-2.08
4,CCCNC(=O)c1cccc(COCC(F)(F)F)c1,-2.57
5,COC(=O)c1ccccc1NC(=O)CN1CCC(n2nnc3cc(C(F)(F)F)ccc32)CC1,-6.14
6,O=C(c1ccccc1)N1CCN(c2ccc([N+](=O)[O-])cc2-n2cccc2)CC1,-54.5
7,CCc1ccc(NC(=O)c2cnn(-c3ccccc3)c2C)cc1,2.7
8,CCC(=O)/C=C1/Sc2ccccc2N1CC,7.66
9,CNC(=O)CCc1[nH]c2ccccc2c1Sc1ccccc1,4.85
10,N#Cc1cc2cc3c(cc2nc1NCCNC(=S)NCCCN1CCOCC1)OCO3,14.2
11,O=c1[nH]c(=O)n(Cc2ccco2)c(O)c1C=NCCCn1ccnc1,16.3
12,CCc1ccc(S(=O)(=O)Nc2c(C)n(C)n(-c3ccccc3)c2=O)cc1,-2.47
13,CSc1ncccc1C(=O)Nc1cccc(S(=O)(=O)N2CCCCC2)c1,-64.3
14,O=C(NCc1ccccc1)N1CCC(n2cnc3cc(F)ccc32)CC1,-64.3
15,Cc1nc(-c2cccnc2)sc1C(=O)Nc1ccc(Cl)cc1,-29.2
16,Cc1ccc(C(=O)NCCN2CCOCC2)cc1S(=O)(=O)N1CCCCC1,-20.7
17,CCOc1cc(CNCCO)ccc1OCC(=O)NC(C)(C)C.Cl,15.7
18,CC1CCN(Cc2cc(=O)oc3cc(O)c(Cl)cc23)CC1,9.11
19,COc1ccc(C)cc1-n1nnnc1SCC(=O)NC1CC1,0.673
